Assay [1] in a line: stimulators of nuclear beta-catenin in C2C12, primary screen, imaging, WNT3A-conditioned medium, mouse C2C12, NPC library (AID 1117326; in the data active means nuclear beta-catenin stimulation mostly above about 4.2%, no sharp cut-off; inactive means mostly below about 10%). Conditions: stronger effect = higher value.
Assay [2] is described as follows: stimulators of insulin release from INS-1E, primary screen, cell-based, 5 mM glucose, NPC library (AID 1117329;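 active means compound raises insulin release from rat beta cells at 5 mM glucose, no numeric limit stated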). The following applies: rat INS-1E insulin secretion, at 10 µM, stronger effect = higher value.
Assay [3] can be described thus: growth inhibition of GSK3B-pretreated HCT116 cells – cell-based, CellTiter-Glo, 0.2 to 20 µM (AID 1117336;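 active means compounds lowering colon cancer cell viability after pretreatment blocking the GSK3B kinase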). The following applies: HCT116 viability after GSK3B inhibitor, at 20 µM, stronger effect = higher value. For orientation: Cellular ATP, detected with luciferase, serves as a proxy for viable cell number.
A short description of assay [4]: inhibition of endothelial tube formation, primary screen, imaging, VEGF stimulated, CD31 staining, tube area, NPC library (AID 1117340;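 active means compound that reduces growth-factor-driven endothelial tube area in a mixed cell culture, no cutoff stated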). The following applies: VEGF-stimulated ADSC/ECFC co-culture, at 10 µM, stronger effect = higher value.
A short description of assay [5]: glucagon-like peptide 1 release enhancers, primary assay, NCI-H716 cell line, NPC library (AID 1117341;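 active means compound raises GLP1 secretion from the human gut endocrine cells, with no numeric limit stated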). Conditions: NCI-H716 cells, at 10 µM, stronger effect = higher value.
Assay [6] in a line: HCT116 colon cancer cell growth inhibition, primary screen, CellTiter-Glo luminescence, NPC library (AID 1117342). Conditions: at 20 µM (top of the series).
Assay [7] in a line: CellTiter-Glo luminescent readout of SW480 viability loss, NPC library primary (AID 1117343;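 active means compounds that lower viability of the colon cancer cells in the luminescence readout, with no numeric limit stated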). Conditions: CellTiter-Glo luminescence; at 20 µM (top of the series).
Assay [8] in a line: decreased DLD-1 cellular survival, CellTiter-Glo luminescent readout, NPC compound collection, primary HTS (AID 1117346;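 active means compounds that lower survival of DLD-1 colon cancer cells in the luminescence readout, no cutoff given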). Conditions: DLD-1 viability, CellTiter-Glo luminescence; at 20 µM (top of the series).
In assay [9] the target is 6-phosphogluconate dehydrogenase, decarboxylating (Homo sapiens) (UniProt P52209). Kind of assay: 6PGD enzyme inhibitors, primary screen, biochemical, human, recombinant enzyme, NADPH absorbance (AID 1159550;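 active means at least 20% inhibition of 6-phosphogluconate dehydrogenase activity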). The following applies: recombinant 6PGD, NADPH absorbance 341 nm; at 10 µM; stronger effect = higher value.
Chain of 6-phosphogluconate dehydrogenase, decarboxylating (Homo sapiens) (P52209 whole entry, looked up): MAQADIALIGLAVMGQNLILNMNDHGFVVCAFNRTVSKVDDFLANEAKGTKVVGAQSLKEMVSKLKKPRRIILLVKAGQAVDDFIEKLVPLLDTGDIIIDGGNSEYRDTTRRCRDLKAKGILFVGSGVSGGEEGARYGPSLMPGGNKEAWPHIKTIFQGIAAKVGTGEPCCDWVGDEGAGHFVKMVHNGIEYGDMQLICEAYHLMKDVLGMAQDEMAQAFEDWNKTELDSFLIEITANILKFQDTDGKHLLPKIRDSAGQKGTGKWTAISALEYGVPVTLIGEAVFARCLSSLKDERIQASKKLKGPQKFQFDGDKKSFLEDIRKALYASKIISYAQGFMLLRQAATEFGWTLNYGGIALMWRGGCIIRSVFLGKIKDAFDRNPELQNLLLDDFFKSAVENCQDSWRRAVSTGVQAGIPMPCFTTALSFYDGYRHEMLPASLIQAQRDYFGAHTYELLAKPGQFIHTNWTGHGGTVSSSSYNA

This note sets out measurements from PubChem BioAssay.

What is called inhibition is the relative decrease from the control value, in per cent.

Calls of active or inactive are those of the source.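 How the source made its calls, unless noted: active means compounds that lower survival of HCT116 colon cancer cells in the luminescence readout, no numeric limit stated; inactive means the rest.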

As to `O=c1cc(CO)occ1O`, the nuclear beta-catenin stimulation in assay [1] (at 10 µM) was 2.6% (inactive); in [1] (stimulation, at 2 µM), 0.4%. The insulin secretion stimulation in assay [2] was -1.3% (inactive). For the same molecule, in [3], the viability decrease was -8.3% (inactive). For the same molecule, the tube area decrease in assay [4] is -7.1% (inactive). The GLP1 secretion stimulation in [5] was 1.9% (inactive). For the same molecule, the inhibition of viability in assay [6] is -7% (inactive). In addition, the viability decrease (inhibition) in assay [7] was 38.7% (inactive); in assay [8], 10.8% (inactive). Moreover, the inhibition in [9] was 6.93% (inactive).

Regarding `Cc1nc(-c2ccc(OCC(C)C)c(C#N)c2)sc1C(=O)O`, the nuclear beta-catenin stimulation in assay [1] (at 10 µM) is 1.3% (inactive); in [1] (stimulation, at 2 µM) it was 0.4%. The insulin secretion stimulation in assay [2] is 3.8% (inactive). For the same molecule, the viability decrease in [3] is 25.8% (inactive). Moreover, the tube area decrease in [4] was -47.3% (inactive). In addition, in assay [5], the GLP1 secretion stimulation is 4.1% (inactive). In addition, the inhibition of viability in [6] is 25.4% (inactive). Besides, the values for the viability decrease (inhibition) in assay [7] and in assay [8] were 57.5% (active) and 28.7% (inactive), respectively.

Regarding `CO[C@H]1C=CO[C@@]2(C)Oc3c(C)c(O)c4c(O)c(c(/C=N/N5CCN(C)CC5)c(O)c4c3C2=O)NC(=O)/C(C)=C\C=C[C@H](C)[C@H](O)[C@@H](C)[C@@H](O)[C@@H](C)[C@H](OC(C)=O)[C@@H]1C`, the nuclear beta-catenin stimulation is 0.6% (inactive) in [1] (at 10 µM) and 1.2% in assay [1] (stimulation, at 2 µM). Moreover, the insulin secretion stimulation in assay [2] was 1.4% (inactive). Moreover, the viability decrease in [3] is 67.8% (active). Further, in [4], the tube area decrease was 48.6% (active). Also, the GLP1 secretion stimulation in assay [5] was -1.8% (inactive). Also, the inhibition of viability in assay [6] is 67.5% (active). The viability decrease (inhibition) in assay [7] is 87.1% (active); in [8], 65.6% (active).

With `NC(CS)C(=O)O` (centres undefined), the nuclear beta-catenin stimulation was -0.1% (inactive) in assay [1] (at 10 µM) and 0.4% in [1] (stimulation, at 2 µM). Besides, the insulin secretion stimulation in assay [2] is -0.5% (inactive). Further, the viability decrease in [3] was -0.35% (inactive). In addition, in [4], the tube area decrease was 3.4% (inactive). Moreover, the GLP1 secretion stimulation in assay [5] was -1.7% (inactive). Besides, the inhibition of viability in [6] is 16.7% (inactive). Also, the results for the viability decrease (inhibition) in [7] and in [8] were 34.5% (inactive) and 32.7% (inactive), respectively.

In the case of `Cc1c(Cl)cccc1Nc1ccccc1C(=O)O`, the nuclear beta-catenin stimulation in assay [1] (at 10 µM) was 1.9% (inactive); in assay [1] (stimulation, at 2 µM) it was 1.6%. For the same molecule, the insulin secretion stimulation in assay [2] was 2.1% (inactive). Also, in assay [3], the viability decrease is -14.5% (inactive). For the same molecule, in [4], the tube area decrease is -8.8% (inactive). For the same molecule, the GLP1 secretion stimulation in assay [5] was 3.6% (inactive). Also, the inhibition of viability in assay [6] is 35.6% (inactive). For the same molecule, the values for the viability decrease (inhibition) in assay [7] and in [8] were 68.1% (active) and 93.6% (active), respectively. Also, the inhibition in assay [9] was -12.8% (inactive).

Consider `Nc1ccc(S(=O)(=O)Nc2nccs2)cc1`, for which the nuclear beta-catenin stimulation in [1] (at 10 µM) is 0% (inactive); in assay [1] (stimulation, at 2 µM) it was 0%. In addition, the insulin secretion stimulation in assay [2] is -1.1% (inactive). In addition, the viability decrease in assay [3] is -5.95% (inactive). Moreover, the tube area decrease in assay [4] was 18.7% (inactive). Moreover, the GLP1 secretion stimulation in assay [5] was -3.5% (inactive). The inhibition of viability in assay [6] is -3.5% (inactive). Also, the viability decrease (inhibition) in assay [7] was 52.4% (active); in assay [8], 12% (inactive). The inhibition in assay [9] was 2.97% (inactive).

For the molecule `Oc1cc(O)c2c(c1)O[C@H](c1ccc(O)c(O)c1)[C@H](O)C2`, the nuclear beta-catenin stimulation in [1] (at 10 µM) is -1.4% (inactive); in [1] (stimulation, at 2 µM) it was 1.2%. Further, in assay [2], the insulin secretion stimulation is -0.7% (inactive). Moreover, the viability decrease in assay [3] is 14.4% (inactive). Also, the tube area decrease in assay [4] is -6.6% (inactive). In addition, the GLP1 secretion stimulation in assay [5] was -3.1% (inactive). In assay [6], the inhibition of viability was 1.73% (inactive). Besides, the viability decrease (inhibition) in assay [7] is -72.1% (inactive); in [8], -2% (inactive). In addition, the inhibition in assay [9] was -5.84% (inactive).

As to `O=C1O[C@H](CO)[C@@H](O)[C@H](O)[C@H]1O`, the nuclear beta-catenin stimulation in assay [1] (at 10 µM) was -1.1% (inactive); in [1] (stimulation, at 2 µM) it was 1%. Besides, the insulin secretion stimulation in assay [2] is 1.8% (inactive). For the same molecule, the viability decrease in [3] is -0.7% (inactive). Moreover, in assay [4], the tube area decrease is -3.8% (inactive). Further, the GLP1 secretion stimulation in assay [5] was -2.6% (inactive). Also, the inhibition of viability in assay [6] was 14.6% (inactive). Further, the viability decrease (inhibition) in assay [7] is 31.1% (inactive); in [8], 20% (inactive). The inhibition in [9] was -9.11% (inactive).

Turning to `Oc1cccc2[nH]ccc12`, the nuclear beta-catenin stimulation in [1] (at 10 µM) is 1.5% (inactive); in assay [1] (stimulation, at 2 µM), -1.2%. Moreover, in assay [2], the insulin secretion stimulation was 4.05% (inactive). The viability decrease in assay [3] is 41.8% (inactive). Further, the tube area decrease in [4] is -3.7% (inactive). For the same molecule, the GLP1 secretion stimulation in [5] is -2.4% (inactive). In addition, the inhibition of viability in assay [6] is 9.6% (inactive). The viability decrease (inhibition) was 0.4% (inactive) in assay [7] and -8.1% (inactive) in assay [8].

As for `C#CCN[C@@H]1CCc2ccccc21`, the nuclear beta-catenin stimulation in [1] (at 10 µM) is 0.9% (inactive); in assay [1] (stimulation, at 2 µM), 1.4%. Besides, the insulin secretion stimulation in assay [2] is 2.6% (inactive). For the same molecule, in assay [3], the viability decrease is -29.8% (inactive). In assay [4], the tube area decrease is 3.2% (inactive). Further, in assay [5], the GLP1 secretion stimulation is 0% (inactive). In addition, the inhibition of viability in assay [6] is -2% (inactive). Further, the figures for the viability decrease (inhibition) in [7] and in assay [8] were -41% (inactive) and -21.6% (inactive), respectively.

In the case of `CCN(CC)CCNc1ccc(CO)c2sc3ccccc3c(=O)c12`, the nuclear beta-catenin stimulation was 63.7% (active) in [1] (at 10 µM) and 1.8% in [1] (stimulation, at 2 µM). The insulin secretion stimulation in [2] is 0.6% (inactive). Besides, the viability decrease in assay [3] was 24.4% (inactive). For the same molecule, the tube area decrease in assay [4] was 76% (active). In assay [5], the GLP1 secretion stimulation was 10.2% (inactive). For the same molecule, the inhibition of viability in assay [6] is 78.1% (active). Also, the viability decrease (inhibition) in assay [7] is 74.7% (active); in assay [8], 35.6% (inactive). For the same molecule, the inhibition in assay [9] was 7.31% (inactive).

In the case of `C[C@@H]1CN(c2c(F)c(F)c3c(=O)c(C(=O)O)cn(C4CC4)c3c2F)C[C@H](C)N1`, the nuclear beta-catenin stimulation is -0.9% (inactive) in assay [1] (at 10 µM) and 1.1% in [1] (stimulation, at 2 µM). The insulin secretion stimulation in [2] is -0.9% (inactive). Besides, the viability decrease in [3] was -4.4% (inactive). Also, in assay [4], the tube area decrease was -17.5% (inactive). Besides, in assay [5], the GLP1 secretion stimulation is -0.3% (inactive). The inhibition of viability in [6] was 4.9% (inactive). Besides, the figures for the viability decrease (inhibition) in assay [7] and in assay [8] were 24.4% (inactive) and -6.7% (inactive), respectively.

Consider `CCCCCCCCCCCCCCCCCCOCC(O)CO` (centres undefined), for which the nuclear beta-catenin stimulation in assay [1] (at 10 µM) was 3.8% (inactive); in assay [1] (stimulation, at 2 µM), 2.8%. Also, the insulin secretion stimulation in [2] was 1.3% (inactive). Also, in assay [3], the viability decrease was -5.2% (inactive). Moreover, the tube area decrease in [4] was 7.6% (inactive). Further, the GLP1 secretion stimulation in assay [5] is 30.1% (active). Besides, the inhibition of viability in assay [6] was -10.7% (inactive). In addition, the values for the viability decrease (inhibition) in assay [7] and in [8] were 4.8% (inactive) and -8.8% (inactive), respectively. Moreover, in assay [9], the inhibition was -2.18% (inactive).

`O=c1[nH]cnc2nc[nH]c12`: the nuclear beta-catenin stimulation in assay [1] (at 10 µM) was -0.2% (inactive); in assay [1] (stimulation, at 2 µM), 1.5%. In addition, the insulin secretion stimulation in [2] is 0.7% (inactive). Also, in [3], the viability decrease was -11% (inactive). Further, the tube area decrease in assay [4] was -3.2% (inactive). For the same molecule, the GLP1 secretion stimulation in [5] is 0.7% (inactive). For the same molecule, the inhibition of viability in assay [6] is -26.8% (inactive). In addition, the viability decrease (inhibition) in assay [7] was -73% (inactive); in assay [8], -26.4% (inactive). Further, the inhibition in assay [9] was 4.21% (inactive).
